This note sets out measurements from PubChem BioAssay (NCATS).

Experiment [1] in a line: P-glycoprotein substrates identified in KB-8-5-11 adenocarcinoma cell line, qHTS therapeutic library screen (AID 1346987). Further: on the % scale 0 is the no-effect control and ±100 the full control effect; nearly all actives have a fitted effect of over 65% in size. The essentials:
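KB-8-5-11: colchicine-selected sub-line of KB-3-1 over-expressing P-gp; assay medium lacked colchicine. 72 h drug exposure at 37 degree C, CellTiter-Glo.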

Experiment [2] concerns Zika virus NS2B-NS3 protease (unlinked complex). The experiment can be described thus: Primary screen GU Rhodamine qHTS for Zika virus inhibitors: Unlinked NS2B-NS3 protease assay (AID 1347159). Further: on the % scale 0 is the no-effect control and ±100 the full control effect; nearly all actives have a fitted effect of over 60% in size. The essentials: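 Percent inhibition derives from the 15-min fluorescence change (ex 480, em 540 nm), normalized to no-enzyme and no-inhibitor wells. Reactions contained 25 nM NS2B-NS3 complex and 1.5 microM substrate in 10 mM Tris-HCl pH 8.0.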
For orientation: qHTS replaces the single test concentration by a dilution series.

Experiment [3] has as its target Calcium and integrin-binding protein 1 (Homo sapiens) (UniProt Q99828). The experiment in a line: Primary qHTS for Identification of Calcium Integrin Binding Protein 1 (CIB1) Competitor (AID 1508620).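 Further: GST tagged CIB1 binding a fluorescein labelled alphaIIb integrin peptide tracer; top concentration of the series differs between compounds; on the % scale 0 is the no-effect control and ±100 the full control effect.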 The essentials:
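Fluorescence polarization competition: GST-tagged CIB1 (1 uM final) preincubated with compound 15 min at room temperature, then FITC-labelled alphaIIb peptide (100 nM final) added. After 15 min at room temperature, polarization read at Ex 480/Em 540.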

Experiment [4] can be described thus: Primary qHTS for inhibitors of nuclear receptor binding SET domain protein 2 (NSD2) in an isogenic RCH-ACV NSD2 p.E1099K mutant (9B) (AID 1645876). Further: potency means the concentration at half of the fitted maximal effect; nearly all actives have a fitted effect of over 70% in size.
The nature of experiment [5]: Primary qHTS for inhibitors of nuclear receptor binding SET domain protein 2 (NSD2) in an RCH-ACV wild type WT cells (2C) (AID 1645877). Further: potency means the concentration at half of the fitted maximal effect; nearly all actives have a fitted effect of over 70% in size.
The target in experiment [6] is Glutathione peroxidase 1 (Homo sapiens) (UniProt P07203). The experiment in a line: Primary qHTS Assay for Inhibitors of Recombinant Selenoprotein Glutathione Peroxidase 1 (GPX1) (AID 1845191). Further: nearly all actives have a fitted effect of over 65% in size. The essentials:
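GR-coupled assay: compounds preincubated 30 min at room temperature with GPX1, then reaction started with CHP; final 10 nM GPX1, 1 mM GSH, 0.5 mM CHP, 0.5 mM NADPH, 100 nM GR, 0.01% BSA, pH 7.5 Tris buffer. NADPH fluorescence (340/450 nm) read at 0 and 15 min.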

In experiment [7] the target is Phospholipid hydroperoxide glutathione peroxidase GPX4 (Homo sapiens) (UniProt P36969). The experiment can be described thus: Primary qHTS Assay for Inhibitors of Recombinant Selenoprotein Glutathione Peroxidase 4 (GPX4) (AID 1845192). Further: nearly all actives have a fitted effect of over 65% in size. To be noted: outcome: dose series up to 50 µM unless noted. The essentials: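 GR-coupled assay: recombinant GPX4 preincubated 30 min with compound at room temperature; final 200 nM GPX4, 1 mM GSH, 0.5 mM cumene hydroperoxide, 0.5 mM NADPH, 100 nM GR, 0.01% BSA, pH 7.5 Tris. NADPH fluorescence (340/450 nm) read at 0 and 15 min.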

Experiment [8] addresses Luciferin 4-monooxygenase (Photinus pyralis) (UniProt P08659). The experiment can be described thus: Primary firefly luciferase (FLuc) qHTS assay for identification of artifact compounds. (AID 1845220). Further: nearly all actives have a fitted effect of over 60% in size. Summed up:
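Enzymatic FLuc inhibition assay: compounds pre-exposed to luciferin/ATP (10 uM each) for 15 min, then purified P. pyralis enzyme at 10 nM added. Read-out: luminescence at 5 min.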

The nature of experiment [9]: Primary fluorescence-based thiol-reactive (MSTI) qHTS assay for identification of artifact compounds. (AID 1845221).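 Further: thiol-reactive compounds lower the probe fluorescence signal; nearly all actives have a fitted effect of over 65% in size.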 Summed up: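 Curve-fitted percent inhibition (4-parameter Hill) derived from fluorescence, Ex 525/Em 598 nm, scaled with Acetyl-MSTI and MSTI; 1 h incubation at room temperature.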
Experiment [10] has as its system Nanoluciferase (engineered Oplophorus gracilirostris luciferase). The experiment in a line: Primary Nanoluciferase (NLuc) qHTS assay for identification of artifact compounds. (AID 1845222).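 Further: NLuc secreted into diluted conditioned medium of S16 cells; 0% = DMSO and -100% = no enzyme.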 Summed up: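 S16 cell supernatant NLuc, 1:55; cpds qHTS; 15 min RT dark; Nano-Glo substrate 1:100, 5 min; luminescence; Hill fit of % inhibition.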
Experiment [11] is described as follows: qHTS drug screen for cell cycle checkpoint inhibitors in PARPi-resistant BRCA-mutant ovarian cancer cell lines. (AID 1963452; calls by dose curve). To be noted: PEO1/OlaR viability, CellTiter-Glo luminescence, 96 h, stronger effect = lower value. The essentials: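 PEO1, PEO4 and PEO1/OlaR ovarian cancer cells, 600 per well, exposed 96 h at 37C to a dilution series. Viability read by CellTiter-Glo luminescence, normalized to DMSO and empty wells; activity summarized as Z-AUC.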

Another experiment concerns Es-2. The experiment can be described thus: Primary qHTS to identify gynecologic anti-cancer compounds using libraries of approved drugs and bioactive compounds (AID 1345084). Further: nearly all actives have a fitted effect of over 55% in size. Further: potency means the concentration at half of the fitted maximal effect. The settings on record: Gynecologic cancer cell panel viability, ATPlite luminescence, 48 h; series mostly up to 57.5 µM. The essentials: (§1)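 Cytotoxicity screen measuring ATP content by luciferase luminescence. Each compound is applied at five concentrations for 48 h at 37 C with 5% CO2.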

The test system of the next experiment is HeLa. The experiment is described as above. The settings on record: Gynecologic cancer cell panel viability, ATPlite luminescence, 48 h; series mostly up to 57.5 µM. Summed up: as §1
A general note: Cellular ATP, detected with luciferase, serves as a proxy for viable cell number.

A further experiment relates to Hek293T. The experiment is described as above. The settings on record: Gynecologic cancer cell panel viability, ATPlite luminescence, 48 h, control line for the selectivity index; series mostly up to 57.5 µM. The essentials: as §1
Experiment [12] deals with Zika virus NS2B-NS3 protease (linked construct). The experiment can be described thus: Primary screen NINDS Rhodamine qHTS for Zika virus inhibitors (AID 1347160). Further: nearly all actives have a fitted effect of over 55% in size. Further: potency means the concentration at half of the fitted maximal effect. The essentials:
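In 10 mM Tris-HCl pH 8.0 containing 0.01% Tween 20, linked NS2B-NS3 protease (25 nM final) is exposed to test compounds for 15 min. Cleavage of 1.5 microM Rhodamine110 substrate is tracked by fluorescence over 15 min.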

The test system of the next experiment is C33A. The experiment can be described thus: Primary qHTS to identify gynecologic anti-cancer compounds using libraries of approved drugs and bioactive compounds (AID 1345084). Further: nearly all actives have a fitted effect of over 55% in size. Further: potency means the concentration at half of the fitted maximal effect. To be noted: Gynecologic cancer cell panel viability, ATPlite luminescence, 48 h; series mostly up to 57.5 µM. Summed up: as §1
A further experiment has as its system CASKI. Described as above. To be noted: Gynecologic cancer cell panel viability, ATPlite luminescence, 48 h; series mostly up to 57.5 µM. Summed up:
as §1

The next experiment concerns OV90. The description is as above. To be noted: Gynecologic cancer cell panel viability, ATPlite luminescence, 48 h; series mostly up to 57.5 µM. Summed up:
as §1

For a further experiment, the system named is Tov112D. Described as above. The settings on record: Gynecologic cancer cell panel viability, ATPlite luminescence, 48 h; series mostly up to 57.5 µM. The essentials: as §1
Another experiment concerns JEG-3. The description is as above. The settings on record: Gynecologic cancer cell panel viability, ATPlite luminescence, 48 h; series mostly up to 57.5 µM. The essentials:
as §1

Where [13] appears, read: measured here: PEO1 parental Z-AUC.

Where “and” joins values, the source holds several entries; their conditions need not be identical. Equal entries are not always repeated. Records with an inconclusive call do not appear. Calls of active or inactive are those of the source. Unless noted, the call rests on the fitted dose curve; in most records, active means well fitted curve in the direction sought with a large enough effect; inconclusive means small, poorly fitted or top-dose-only effect, or another doubt; inactive means no such curve, though single readings can be large; an effect the other way counts as inactive or inconclusive.

Sequence of Phospholipid hydroperoxide glutathione peroxidase GPX4 (Homo sapiens) (P36969 whole entry, looked up): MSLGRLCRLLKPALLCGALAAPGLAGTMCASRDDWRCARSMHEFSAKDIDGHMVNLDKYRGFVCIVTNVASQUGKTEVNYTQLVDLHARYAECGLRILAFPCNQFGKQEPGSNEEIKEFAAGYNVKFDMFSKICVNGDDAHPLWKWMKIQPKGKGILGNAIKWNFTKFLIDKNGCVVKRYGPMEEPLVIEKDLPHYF
Sequence of Calcium and integrin-binding protein 1 (Homo sapiens) (Q99828 whole entry, looked up): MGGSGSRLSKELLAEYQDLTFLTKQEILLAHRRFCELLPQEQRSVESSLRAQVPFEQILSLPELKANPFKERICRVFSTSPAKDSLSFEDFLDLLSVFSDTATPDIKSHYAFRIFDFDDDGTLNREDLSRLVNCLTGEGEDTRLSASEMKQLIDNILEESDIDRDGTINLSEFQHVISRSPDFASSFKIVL
Sequence of Glutathione peroxidase 1 (Homo sapiens) (P07203 whole entry, looked up): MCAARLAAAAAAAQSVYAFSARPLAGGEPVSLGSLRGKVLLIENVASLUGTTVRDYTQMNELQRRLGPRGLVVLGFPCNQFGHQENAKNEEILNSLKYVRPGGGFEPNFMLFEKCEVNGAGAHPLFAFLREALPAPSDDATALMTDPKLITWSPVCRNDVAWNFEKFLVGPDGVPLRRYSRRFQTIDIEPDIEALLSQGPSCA

On to `C[C@@H]1CCNC(=O)c2cc3ccc(C(=O)Nc4nc5ccccc5n4CCCN(C)C)cc3n21`, for which the Potency result in [1], in [2], in experiment [6], in [7], in experiment [8] and in experiment [9] was “inactive” each time. Further, the Potency result (in experiment [10]; with Es-2; with HeLa; in the experiment on Hek293T) was “inactive” in each case. Besides, in [3], the outcome was inactive. The Potency in [4] was 16.3 µM (active); in experiment [5] it was 14.8 µM (active). Moreover, the Z-AUC in experiment [11] is -0.825 (inactive); in [11] (setting [13]), -0.925; in experiment [11] (measured here: PEO4 Z-AUC), -1.11.

In the case of `CC(=O)Nc1ccc(C(=O)Nc2ccccc2N)cc1`, the Potency entry (in experiment [12]; in experiment [6]; in experiment [7]; in [8]; in experiment [9]; with C33A) was “inactive” throughout. The Potency result in the experiment with CASKI and with Tov112D was “inactive” throughout. For the same compound, the outcome in experiment [3] was inactive. The Potency in experiment [4] is 3.55 µM (active) and 3.72 µM (active); in experiment [5], 2.82 µM (active) and 3.72 µM (active); in the experiment with OV90, 3.98 µM (active). Moreover, the results for the Z-AUC in experiment [11], in experiment [11] (setting [13]) and in experiment [11] (measured here: PEO4 Z-AUC) were -0.302 (inactive), -0.636 and -0.146, respectively.

As for `O=C(O)c1ccc(O)c2ncc(N3CCCN(CCc4cccc5ccccc45)CC3)cc12`, the Potency is 6.31 µM (active) in experiment [12], 4.09 µM (active) in experiment [4] and 4.09 µM (active) in experiment [5]. Also, the result in [3] was inactive. In addition, the Potency entry (in experiment [6]; in experiment [7]; in experiment [8]; in experiment [10]; with CASKI; in the experiment with HeLa) was “inactive” in each case.

On to `C=CC(=O)Nc1cccc(Nc2nc(Nc3ccc(Oc4ccnc(C(=O)NC)c4)cc3)ncc2F)c1`, for which the Potency result in experiment [12], in experiment [6], in experiment [7], in [8], in [9] and in experiment [10] was “inactive” each time. Besides, the Potency entry with C33A, with CASKI, in the experiment on JEG-3 and in the experiment with OV90 was “inactive” in each case. Besides, in [3], the result was inactive. The Potency in [4] is 10.3 µM (active) and 5.9 µM (active); in [5] it was 10.3 µM (active) and 6.61 µM (active). The figures for the Z-AUC in experiment [11], in [11] (setting [13]) and in experiment [11] (measured here: PEO4 Z-AUC) were -0.493 (inactive), -0.105 and -0.427, respectively.

As for `Cc1[nH]c(/C=C2\C(=O)Nc3ccc(F)cc32)c(C)c1C(=O)NC[C@H](O)CN1CCOCC1`, the Potency entry (in experiment [2]; in [12]; in experiment [6]; in [7]; in [8]; in the experiment with C33A) was “inactive” throughout. Further, the Potency result in the experiment with CASKI, in the experiment with Hek293T, in the experiment with JEG-3, with OV90 and in the experiment with Tov112D was “inactive” in each case. In addition, the result in experiment [3] was inactive. For the same compound, the Potency in experiment [4] is 6.49 µM (active) and 9.34 µM (active); in experiment [5], 6.49 µM (active) and 10.5 µM (active). Moreover, the Z-AUC in [11] was -1.33 (inactive); in experiment [11] (setting [13]), 0.846; in [11] (measured here: PEO4 Z-AUC) it was 0.0211.

Consider `O=C(C1=CCN2c3c(cccc31)OC[C@H]2CN1CCOCC1)c1cccc2ccccc12`, for which the Potency entry in experiment [2], in experiment [12], in experiment [6], in [7], in experiment [8] and in experiment [9] was “inactive” in each case. Also, the Potency entry (in experiment [10]; in the experiment on CASKI; with Hek293T; in the experiment on JEG-3) was “inactive” each time. In addition, the result in experiment [3] was inactive.

With `CC(=O)Nc1nc2c(Oc3cc(-c4ccc(C(F)(F)F)cc4)ncn3)cccc2s1`, the Potency result (in experiment [2]; in experiment [6]; in experiment [7]; in experiment [8]; in experiment [9]; in the experiment on C33A) was “inactive” throughout. In addition, the Potency result in the experiment with JEG-3 and in the experiment with Tov112D was “inactive” throughout. In addition, the result in experiment [3] was inactive. The Potency is 6.49 µM (active) in experiment [4] and 4.09 µM (active) in experiment [5].
